# This is a sample that favours compounds with a hit; in the whole collection about 12% have one here.
# JMJD2A Tudor: qHTS Assay for Inhibitors of JMJD2A-Tudor Domain | Lysine-specific demethylase 4A (Homo sapiens), O75164 | AlphaScreen JMJD2A-Tudor / H3K4me3 peptide binding | Potency, µM (series often up to 114 µM), for the others: at the highest dose activity change, negative = inhibition, most hits filed as inhibitors | 4.4% of 390,000 active | AID 504339, 2011; further: on the % scale 0 is the no-effect control and ±100 the full control effect; nearly all actives have a fitted effect of over 50% in size
# BAZ2B inh: qHTS Assay for Inhibitors of BAZ2B. Bromodomain adjacent to zinc finger domain protein 2B (Homo sapiens), Q9UIF8. AlphaScreen BAZ2B-H3K14Ac peptide displacement. 4.4% of 360,000 active. Potency, µM (doses to about 114 µM), inactives show top-dose activity change, negative = inhibition, hits mostly inhibitors; further: on the % scale 0 is the no-effect control and ±100 the full control effect; nearly all actives have a fitted effect of over 60% in size
#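 Inhibition is scored as reduced AlphaScreen emission. The BAZ2B/b-H3(5-23)K14Ac complex (50 nM each) in PBS pH 7.4, 0.01% Tween-20 meets compound (up to 110 uM) for 30 min at RT before bead addition.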
# Sfp inh: qHTS Assay for Inhibitors of Bacillus subtilis Sfp phosphopantetheinyl transferase (PPTase). 4'-phosphopantetheinyl transferase ffp (Bacillus subtilis), Q9F4F7. Biochemical Sfp PPTase activity, qHTS. Potency, µM, inactives show largest response in the series, negative = inhibition, hits mostly inhibitors. 3.5% of 310,000 active;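 further: the enzyme is Sfp with the accession as filed and its product quenches rhodamine fluorescence; 0% = enzyme reaction without inhibitor and -100% = no enzyme wells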
#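 After 15 min at room temperature with compound, 15 nM Sfp received 5 uM rhodamine-CoA plus 12.5 uM BHQ-2-ybbR (50 mM Hepes pH 7.6, 10 mM MgCl2). Rate came from the fluorescence difference over 30 min, ex 525/em 598 nm.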
# HP1b chromo inh: HTS for Inhibitors of HP1-beta Chromodomain Interactions with Methylated Histone Tails; AlphaScreen HP1-beta / biotin-H3K9me3 peptide binding; Potency, µM (top dose mostly 114 µM), for the others: at the highest dose activity change, negative = inhibition, most hits filed as inhibitors; 0.56% of 390,000 active; AID 540317, 2011; further: nearly all actives have a fitted effect of over 70% in size
#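 HP1-beta protein (50 nM final) preincubated 30 min at room temperature with biotinylated H3(1-18)K9me3 peptide (50 nM) in PBS pH 7.4, 0.01% Tween-20, then compound added for 30 min. AlphaScreen streptavidin donor/nickel chelate acceptor beads (10 ug/mL final), 30 min dark, luminescence read.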
# L3MBTL1 inh: qHTS Assay for the Inhibitors of L3MBTL1 | AlphaScreen L3MBTL1–H3K9me1 peptide binding | Potency, µM (titrated, usually from 57.1 µM), for inactives: at the top dose activity, negative = inhibition, actives largely listed as inhibitors | 0.66% of 230,000 active | AID 485360, 2010; further: on the % scale 0 is the no-effect control and ±100 the full control effect; nearly all actives have a fitted effect of over 60% in size
#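 Read-out is AlphaScreen signal from streptavidin donor and nickel chelate acceptor beads (10 ug/mL final each) bridging L3MBTL1 (50 nM) and biotinylated K9-monomethylated H3(1-15) peptide (75 nM), after 30 min compound exposure at room temperature.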
# G9a block: qHTS Assay for Inhibitors of Histone Lysine Methyltransferase G9a | Histone-lysine N-methyltransferase EHMT2 (Homo sapiens), Q96KQ7 | G9a H3K9 monomethylation, AlphaScreen, 2 h | Potency, µM (top dose mostly 102 µM), without a hit: top-dose activity, negative = inhibition, most hits filed as inhibitors | 8.8% of 350,000 active; further: on the % scale 0 is the no-effect control and ±100 the full control effect; nearly all actives have a fitted effect of over 75% in size
#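 Quantitative HTS format: methyltransferase activity on a biotin-tagged H3K9 peptide is measured by AlphaScreen, using a rabbit anti-monomethyl-H3K9 antibody with streptavidin donor and anti-IgG acceptor beads. Final levels are 20 nM enzyme, 500 nM peptide, 20 uM SAM; 2 h RT.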
# Starred values were filed as active, the others as inactive; ? = inconclusive; / = no result shown; ! = not active in a repeat; [ ] = remark or other dose. The call rests on the fitted dose curve; in most records, active means well fitted curve in the direction sought with a large enough effect; inconclusive means small, poorly fitted or top-dose-only effect, or another doubt; inactive means no such curve, though single readings can be large; an effect the other way counts as inactive or inconclusive. Potency means the concentration at half of the fitted maximal effect.
SMILES,JMJD2A Tudor,BAZ2B inh,Sfp inh,HP1b chromo inh,L3MBTL1 inh,G9a block
CCCCCCCCNCCS(=O)(=O)NC1CCCCC1,-12%,/,/,41%,/,/
CCCCN(C)S(=O)(=O)c1ccc(C(=O)Nc2ccc(-c3nc4ccc(C)cc4s3)cc2)cc1,-20%,3%,/,4%[57 µM],/,14%[59 µM]
Cc1cccc(CNc2ncncc2-c2ccccc2C)c1,/,/,3%,/,/,-9%[0.501 µM]
CSc1ccc(/C=N/N2CCN(Cc3ccc(C)cc3C)CC2)cc1,56µM*,45µM*,-4%,-22%,?,?
Cn1c2ccsc2c2cnn(Cc3ccccc3F)c(=O)c21,-24%,/,/,/,/,/
NC(=O)C1Cc2ccccc2CN1S(=O)(=O)c1cccs1 (stereo not given),-4%,-4%,25%,47%,4%,-5%
O=[N+]([O-])c1ccc(Sc2nnnn2-c2ccccc2)c(Cl)c1,?,?,-11%,?,/,50µM*
Cc1ccc(NC(=O)CCCn2c(=O)c3cccn3c3ccccc32)cc1C,-9%,1%,/,36%,/,2%[59 µM]
Cc1ccc(O)c(CNn2cnnc2)c1,-7%,-4%,-2%,27%,-2%,26%[59 µM]
O=C1NC(=S)N/C1=C\c1ccccc1OCc1ccc(C(=O)O)cc1,79µM*,-1%,-7%,-8%,5%,/
CCOC(=O)C(C)Sc1nnc(Cn2c(=O)sc3ccccc32)n1-c1ccccc1 (stereo not given),-12%,8%,79µM*,60%,-1%,?
O=C(Nc1cc(Cl)ccc1-n1cncn1)c1cccs1,-13%,7%,/,19%,10%,45µM*
COC(=O)NC(CCc1ccccc1)C(C(=O)OC)C(=O)OC (stereo not given),/,/,-25%,/,/,/
Cc1cccc(OCCn2nnc3sc4c(c3c2=O)CCCC4)c1,31%,45%,/,56%,/,69%[59 µM]
O=C(NCc1nnc(SCC(=O)N2CCC(Cc3ccccc3)CC2)o1)c1ccccc1F,-24%,-5%,0%,12%,8%,45µM*
Cc1ccccc1Cc1c(C)nc2c(C(=O)NCc3ccco3)cnn2c1C,?,?,50µM*,-12%,-2%,?
COc1ccc2c(c1)C(c1ccc3c(c1)OCO3)CC(=O)O2 (stereo not given),/,/,-25%,/,/,?
COc1cc(/C=C2\SC(=S)N(N3CCOCC3)C2=O)cc(OC)c1OC,-19%,12%,-7%,10%,23%,13µM*
CC(=O)Nc1ccc(NC(=O)C(C)OC(=O)c2ccccc2NS(=O)(=O)c2cccs2)cc1 (stereo not given),-6%,-13%,4%,27%,-3%,-17%
CC1(C)Oc2c(ccc(O)c2CN2CCOCC2)C2=C1CCCC2,?,/,/,-19%,/,/
CCN(C(=O)CSc1nnc(Cn2nnc3ccccc32)o1)c1nc(-c2ccccc2)cs1,-7%,0%,17%,30%,/,6%
O=C(CCCn1c(=O)c2sccc2n(Cc2ccc(Cl)cc2)c1=O)NCc1ccc2c(c1)OCO2,1%,0%,/,41%,/,9%[59 µM]
Cc1oc2ccc(O)c(CN3CCCCCC3)c2c1C(=O)Nc1cccc(Cl)c1C,-15%,-21%,/,-8%,/,-26%[59 µM]
FC(F)Oc1ccc(NC(=S)Nn2cnnc2)cc1,?,-9%,22µM*,-27%,/,6.3µM*
N#C/C(=C\c1ccc(-c2cccc([N+](=O)[O-])c2)o1)C(=O)N1CCOCC1,?,-11%,3%,-2%,-9%,-1%
SMILES,JMJD2A Tudor,BAZ2B inh,Sfp inh,HP1b chromo inh,L3MBTL1 inh,G9a block
COC(=O)[C@H](CC(C)C)NC(=O)c1cc2c(cn1)[nH]c1ccccc12,?,-24%,45µM*,?,/,7.9µM*
COC(=O)c1sc2cccc(F)c2c1S(=O)(=O)Nc1ccc(C)cc1Cl,-9%,-17%,/,27%,/,-50%[59 µM]
Cc1ccc(NC(=O)C2CCCN2S(=O)(=O)c2ccc3c(c2)C(C)(C)C(=O)N3C)cc1 (stereo not given),-11%,?,/,13%,/,6%[59 µM]
C=CCOC(=O)C(C(C)=O)C(NC(=O)OC)c1ccc(F)cc1 (stereo not given),/,/,-7%,/,/,/
CCOc1ccccc1-c1ccc(C(=O)NCc2ccccc2)o1,?,?,3%,-6%,-16%,50µM*
CC1CCCN(c2ccc(C(=O)NCc3ccco3)cc2[N+](=O)[O-])C1 (stereo not given),56µM*,45µM*,-10%,?,-23%,?
Cc1nc2c3cc(F)ccc3n(Cc3ccc(F)cc3)c2s1,?,-10%,?,41%,3%,?
O=C(CCN1C(=O)/C(=C\c2ccccc2)SC1=S)Nc1ccc(C(=O)O)cc1,?,56µM*,5%,-30%,/,?
CCOc1ccc(-c2cccc(NS(=O)(=O)c3ccccc3C(F)(F)F)c2)nn1,-19%,-1%,/,26%[57 µM],/,-18%[59 µM]
Cc1ccc(C(=O)C2=C(O)C(=O)N(Cc3ccco3)C2c2ccc(N(C)C)cc2)o1 (stereo not given),?,35µM*,-10%,22%,/,/
COc1cc(C(=S)N2CCC(C)CC2)ccc1O,-23%,-26%,45µM*,-25%,/,7.9µM*
Cc1cccc(N2CCN(C(=O)c3ccc4c(c3)NC(=O)C(CSCc3cccc(F)c3)N4)CC2)c1C (stereo not given),/,?,89µM*,/,/,10µM*
O=C(Nc1ccccc1)Nc1csc2ccccc12,2%,-6%,50µM*,23%,-5%,4%
CCCCCCn1c(=O)[nH]c2nc3cc(N)c(C)cc3nc2c1=O,-21%,3%,?,5%,-5%,3.5µM*
CCOC(=O)C1CCN(S(=O)(=O)CCNC(=O)c2cccc(OC)c2)CC1,-12%,-1%,/,11%,8%,18µM*
S=c1[nH]nc(-c2ccc(Br)cc2)n1Cc1ccco1,56µM*,?,-14%,-17%,-7%,0.4µM*
CC1(c2cccc(Br)c2)NC(=O)N(CC(=O)N2CCc3ccccc32)C1=O (stereo not given),-21%,-20%,/,19%,-5%,15%[59 µM]
O=C(c1cc(-c2ccccc2)nc2ccccc12)N1CCN(c2ccccc2O)CC1,?,-39%,5%,2%,/,/
